Data taken from PubChem BioAssay AID588397 (National Center for Advancing Translational Sciences (NCATS), 2011).
Where “and” joins values, the source holds several entries; their conditions need not be identical. Equal entries are not always repeated. The whole screen tested about 1,300 compounds, of which about 1,000 (77%) were called active. Roughly 7% stayed inconclusive and do not appear here. So high a share suggests a set chosen from earlier hits. Some of the results follow. Unmarked numbers belong to inactive results. Calls follow the shape of the dose curve; as a rule, active = well fitted inhibition curve with a large enough effect; inconclusive = small, poorly fitted or top-dose-only effect; inactive = no such curve, though single readings can be large or run the other way.
% is scaled to controls: 0 for no effect and ±100 for the full control effect; potency is read from the fitted curve at half-maximal effect.

Experiment: qHTS of small molecules that selectively kill Giardia lamblia: Hit Validation.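 Also: viability measured as ATP content by luminescence so killing lowers signal; trophozoites exposed to compounds for 48 h anaerobically at 37 °C; nearly all actives have a fitted effect of over 65% in size.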
Settings: Giardia lamblia trophozoite viability, dose-response; series mostly up to 38.3 µM; activity change, negative = killing: at the top concentration
Procedure, shortened: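 Anaerobic 48 hrs incubation at 37 deg C of 100 trophozoites/well with test compounds; ATPLite 1-Step luminescence, 15-30 min RT, reports cellular ATP as viability.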
With O=C(Nc1nccs1)c1cc([N+](=O)[O-])ccc1Cl the Potency was 2.59 µM (active).
In the case of Cc1ccccc1N1CCN(Cc2ccc([N+](=O)[O-])o2)CC1, the Potency is reported as 1.16 µM (active).
With O=S1(=O)[C@H]2C[C@@H]3C=C[C@@]2(CN1Cc1cccc(F)c1)O3 the “activity change, negative = killing” value was -10.8%.
For NC(=O)c1ccsc1NC(=O)c1ccc([N+](=O)[O-])o1, the Potency was 1.3 µM (active).
For COc1ccc(OC)c(/C=C/c2ccc3ccccc3n2)c1, the “activity change, negative = killing” value was -32.6%.
In the case of O=C(Nc1nnc(SCC(=O)N2CCOCC2)s1)c1ccccc1, the Potency is reported as 5.16 µM (active).
For NC(=O)c1ccsc1NC(=O)c1ccc(N2CCCC2=O)cc1, the Potency was 2.59 µM (active).
In the case of NCCCn1c(C(=O)c2cc(Cl)c(N)c(Cl)c2)c2ccc([N+](=O)[O-])cc2[n+]1[O-], the Potency is reported as 1.63 µM (active).
With Cc1ncc([N+](=O)[O-])n1CCOC(=O)NC(Nc1ccc(F)cc1)C(Cl)(Cl)Cl (stereo not given) the Potency was 0.46 µM (active).
In the case of Cc1nc2c(ccc3nc(NC(=O)c4ccc5c(c4)OCCO5)sc32)s1, the Potency is reported as 3.26 µM (active) and 3.65 µM (active).
In the case of Cc1nn(CCCC(=O)Nc2c(F)cc(F)cc2Br)c(C)c1[N+](=O)[O-], the “activity change, negative = killing” value is reported as -0.27%.
For NC(=O)c1ccc(Nc2ccc([N+](=O)[O-])cc2[N+](=O)[O-])cc1, the Potency was 2.9 µM (active).
In the case of Cc1ccc([N+](=O)[O-])c(C(=O)Nc2cccnc2Cl)c1, the “activity change, negative = killing” value is reported as -9.71%.
With CN1CCN(c2ccc(NC(=O)c3ccc4c(c3)OCCO4)cc2Cl)CC1 the Potency was 5.16 µM (active).
For Cc1cc(C(=O)CCC(=O)NC(C)c2ccc(S(N)(=O)=O)cc2)c(C)s1 (stereo not given), the “activity change, negative = killing” value was -28%.
In the case of O=C(CCS(=O)(=O)Cc1ccccc1)Nc1ncc([N+](=O)[O-])s1, the Potency is reported as 0.65 µM (active).
For CCC(=O)N1CCN(c2ccccc2NC(=O)c2ccc([N+](=O)[O-])o2)CC1, the Potency was 0.818 µM (active).
With CCOC(=O)CSc1ccc(C(=O)NCCCN2CCOCC2)cc1[N+](=O)[O-] the Potency was 18.3 µM (active).
With N#Cc1nc(-c2ccc(OCc3ccccc3)cc2)oc1N1CCC(C(N)=O)CC1 the “activity change, negative = killing” value was 1.62%.
With COc1ccc2nc(C)cc(N/N=C/c3ccc(F)cc3)c2c1 the Potency was 1.16 µM (active).
In the case of CCN(CC)CCOC(=O)c1ccc(N/C=C(/C#N)c2nc(-c3ccc4c(c3)OCO4)cs2)cc1, the Potency is reported as 2.05 µM (active).
In the case of N=NC(=O)c1ccccc1Nc1c(O)[nH]c2ccccc12, the Potency is reported as 1.03 µM (active).
With CCN(C(=O)COC(=O)c1cc(S(=O)(=O)N2CCc3ccccc32)ccc1OC)C1CCS(=O)(=O)C1 (stereo not given) the “activity change, negative = killing” value was 36.6%.
For Cc1cc(Nc2ccccc2)c2c([N+](=O)[O-])cc(C)c(C)c2n1, the Potency was 0.259 µM (active).
With COc1ccc(OC)c2sc(N3CCN(C(=O)c4ccc([N+](=O)[O-])s4)CC3)nc12 the Potency was 2.59 µM (active).
In the case of COc1cc2nc(N3CCN(C)CC3)nc(NC(C)C)c2cc1OC, the Potency is reported as 0.918 µM (active).
With O=C(CSc1ccsc1[N+](=O)[O-])NCCc1ccccc1 the Potency was 0.818 µM (active).
For COC(=O)c1sc(NC(=O)c2ccc(OC)cc2OC)nc1C, the Potency was 0.365 µM (active).
With Cc1ccc(NC(=O)c2ccc([N+](=O)[O-])o2)cc1C the Potency was 0.46 µM (active).
In the case of CN=c1c([N+](=O)[O-])nn(-c2ccc3c(c2)OCCO3)n1O, the Potency is reported as 4.1 µM (active).
In the case of O=C(NCC1CCN(Cc2ccc(F)cc2)CC1)Nc1cc(F)ccc1F, the “activity change, negative = killing” value is reported as -28.9%.
With N#Cc1c(NC(=O)c2ccc([N+](=O)[O-])o2)sc2c1CCC2 the Potency was 0.365 µM (active).
With COc1ccc(NC(=O)CCCn2nc(C)c3c(C)n(-c4ccccc4)nc3c2=O)cc1OC the “activity change, negative = killing” value was 1.17%.
With Cc1cc(C(=O)COc2cccnc2[N+](=O)[O-])c(C)n1Cc1cccs1 the Potency was 1.03 µM (active).
With O=[N+]([O-])c1cc2cccnc2c2ncccc12 the Potency was 1.83 µM (active).
In the case of O=C1c2ccccc2C(=O)C1c1ccc2ccccc2n1, the Potency is reported as 1.16 µM (active) and 1.63 µM (active).
In the case of Cc1c(N=Nc2ccc(N(C)C)cc2)c(=O)n(-c2ccccc2)n1C, the Potency is reported as 0.65 µM (active).
In the case of O=c1[nH]c2cccnc2n1-c1ccc([N+](=O)[O-])cc1, the Potency is reported as 1.83 µM (active).
For COc1ccc(CCNc2oc(COc3ccc(Br)cc3)nc2C#N)cc1OC, the “activity change, negative = killing” value was -29.8%.
In the case of Cc1ccc(Nc2cc(C)nc3c(C)ccc([N+](=O)[O-])c23)cc1, the Potency is reported as 0.146 µM (active).
With COc1ccc(C(=O)NC2CCN(S(=O)(=O)c3ccc(F)cc3)CC2)cc1 the “activity change, negative = killing” value was 18.6%.
For O=C(Nc1cccc2ccccc12)c1ccc([N+](=O)[O-])s1, the Potency was 2.05 µM (active).
With CC(C)(C)NC(=O)CCN(/N=C/c1ccc([N+](=O)[O-])o1)C1=NS(=O)(=O)c2ccccc21 the Potency was 1.16 µM (active).
For O=C(CSc1ccsc1[N+](=O)[O-])N1CCN(c2ccccn2)CC1, the Potency was 0.579 µM (active).
In the case of COc1cc(/C=C2\COC/C(=C\c3cc(OC)c(OC)c(OC)c3)C2=O)cc(OC)c1OC, the Potency is reported as 11.6 µM (active).
